# Six1-Eya2 blk: blocks human Six1 binding to Eya2. Q15475+O00167. AlphaScreen GST-Six1/His-Eya2 binding, biochemical; hits give low values. activity change, % (concentration not given with the values). hit rate 0.56% among 360,000. AID 651725; in the data active = activity change below about -65%; inconclusive = mostly about -30% to -63%
#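 Six1/Eya2 binding was read as AlphaScreen signal after compounds were pinned into GST-Six1 plus His-tagged Eya2 (5X stock 250/500 nM) in pH 8.0 Tris/NaCl/TCEP buffer, beads added, then incubated 1 h, 37 C, dark.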
# p53 reactivator: re-activators of mutant p53; H1299 p53-A138V BP100-luciferase reporter, luminescence, 24 h; Potency, µM (highest dose often 92.2 µM), most hits filed as activators; hit rate 0.063% among 320,000; AID 504706; note: nearly all actives have a fitted effect of over 45% in size
#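 H1299 (p53-null), stable ts p53-A138V + BP100-Luc; 1000 cells/well, Opti-MEM/10% FBS; cpd 4 pt, 1:5; 24 h, 37 deg C, 5% CO2; detection reagent 10 min RT; luminescence.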
# CtBP-E1A inh: inhibitors of CtBP/E1A interaction; AlphaScreen GST-E1A/His-CtBP binding, 1536-well; hits give low values; activity change, % (no concentration beside the values); hit rate 0.49% among 340,000; AID 651724; in the data active = activity change below about -65%; inconclusive = mostly about -30% to -63%
#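 GST-E1A and His-tagged CtBP (125 nM each as 5X stock) were preincubated with pin-transferred compound for 2 h at 37 °C in the dark, then glutathione donor and nickel acceptor beads were added for 1 h before AlphaScreen reading.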
# RORg inh: blocks mouse ROR gamma transcriptional activity; Drosophila S2 Gal4-RORgamma UAS-luciferase reporter, 20 h; Potency, µM (doses to about 53.6 µM), actives largely listed as inhibitors; hit rate 5.4% among 310,000; note: nearly all actives have a fitted effect of over 60% in size
# Target sequence (P51450 whole entry, looked up, the tested form may be a part): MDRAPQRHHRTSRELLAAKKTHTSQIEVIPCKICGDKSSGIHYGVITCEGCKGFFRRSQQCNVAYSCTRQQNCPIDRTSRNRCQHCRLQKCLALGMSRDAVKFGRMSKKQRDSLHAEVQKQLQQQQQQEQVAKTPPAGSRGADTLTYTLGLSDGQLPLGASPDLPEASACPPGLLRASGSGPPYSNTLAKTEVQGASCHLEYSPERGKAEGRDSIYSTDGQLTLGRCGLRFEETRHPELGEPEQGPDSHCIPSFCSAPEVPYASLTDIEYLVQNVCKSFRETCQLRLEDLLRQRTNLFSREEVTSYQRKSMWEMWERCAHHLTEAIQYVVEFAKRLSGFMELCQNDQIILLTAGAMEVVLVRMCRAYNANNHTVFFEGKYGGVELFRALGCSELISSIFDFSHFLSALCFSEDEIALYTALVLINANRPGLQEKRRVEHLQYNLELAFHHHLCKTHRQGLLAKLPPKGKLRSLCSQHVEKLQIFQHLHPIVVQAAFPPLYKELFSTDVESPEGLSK
#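 Drosophila S2 cells stably expressing Gal4-DBD/mouse RORγ fusion under metallothionein promoter plus UAS-luciferase; compound 1 h, then 700 uM CuSO4 induction for 20 h at ambient temperature; inhibition read as reduced luminescence.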
# VP16 counter: counter-screen for ROR gamma inhibitors: Gal4-VP16 reporter; Drosophila S2 Gal4-VP16 UAS-luciferase, luminescence, 20 h; Potency, µM (top dose mostly 53.6 µM), usual class: inhibitors; hit rate 3.5% among 310,000;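 note: Gal4-VP16 expression switched on by copper sulfate through the metallothionein promoter; nearly all actives have a fitted effect of over 50% in size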
# Hits are given with their value; n = inactive; u = inconclusive; x = no result given; [ ] = dose if it differs, or a comment. Hits are enriched below; roughly 5.4% of the tested compounds scored in any of these assays. Unless noted, calls come from the whole dose curve; as a rule, active = well fitted curve in the direction sought with a large enough effect; inconclusive = small, poorly fitted or top-dose-only effect, or another doubt; inactive = no such curve, though single readings can be large; an effect the other way counts as inactive or inconclusive.
SMILES,Six1-Eya2 blk,p53 reactivator,CtBP-E1A inh,RORg inh,VP16 counter
CCNC(=S)NS(=O)(=O)c1ccc(Cl)cc1,n,n,n,22µM,n[0.365 µM]
CCN1CCN(Cc2ccc(NC(=O)c3ccc(C)c(NC(=O)C(=O)c4c[nH]c5ccccc45)c3)cc2C(F)(F)F)CC1,n,n,n,13µM,u
COc1cccc(Nc2nc(-c3sc(NC(=O)CC(C)C)nc3C)cs2)c1,n,n,n,u,18µM
COc1ccc(C2(CNC(=O)c3cccs3)CCOCC2)cc1,n,n,n,n,n
Nc1nc(N)nc(-c2cc(O)ccc2O)n1,n,n,n,x,x
Cc1cc(C(=O)OCC(=O)c2ccc3c(c2)OCCO3)c(C)o1,n,u,n,n,n
OC(c1ccc(Cl)cc1)c1ncc(-c2ccccc2F)[nH]1 (configuration not stated),n,x,n,x,x
C=C1CCC2C(C)(CO)C(O)CCC2(C)C1C/C=C1\C(=O)OCC1O (configuration not stated),x,x,x,13µM,n
O=C(NC(=S)NCCN1CCOCC1)c1ccccc1,n,n,n,u,n
CCC(=O)NNC(=S)NC(=O)c1ccc(C)cc1,n,n,n,3.16µM,17.8µM
CCOCCCNC(=S)NCCc1ccccc1,n,u,n,11µM,13µM
Cc1cccc(CS(=O)(=O)c2ncc(Cl)c(C(=O)Nc3c(C)cccc3C)n2)c1,n,n,n,u,8.91µM
Cc1ccccc1NC(=O)NCc1ccccn1,n,x,n,x,x
Cc1ccc(NC(=S)N(Cc2ccccc2)Cc2cccs2)c(C)c1,n,n,n,7.1µM,u
Cc1onc(-c2ccccc2)c1-c1n[nH]c(=S)n1-c1ccc(C(=O)O)cc1,n,n,n,n,n
COc1cc(N=c2ssnc2Cl)cc(OC)c1OC,n,n,n,u,16µM
COc1ccc(-c2csc3[nH]c(=S)n(-c4ccccc4)c(=O)c23)cc1OC,n,n,n,2.5µM,3.2µM
CC1(C)CC(=O)C(C(C2=C(O)CC(C)(C)CC2=O)c2ccc(Br)s2)C(=O)C1 (configuration not stated),n,n,n,u,10µM
COc1cc(NS(=O)(=O)c2ccc(OC)c(C)c2C)c(OC)cc1Cl,n,n,n,u,6.3µM
CC(C)(C)OC(=O)NCCCC[C@H](NC(=O)c1[nH]cnc1C(=O)N[C@@H](Cc1ccccc1)C(=O)OC(C)(C)C)C(=O)OC(C)(C)C,n,n,n,7.94µM,u
CCOC(=O)c1c(-c2ccccc2)csc1NC(=O)c1cc2ccccc2oc1=O,n,n,n,n,n
CCCCOC(=O)CCn1[nH]c(=O)c2ccccc2c1=O,n,n,n,n,u
O=C(NC(=S)NCCC1=CCCCC1)c1cncc(Br)c1,n,n,n,4.5µM,8.9µM
O=C(CC12CC3CC(CC(C3)C1)C2)NC(=S)Nc1ccc(CN2CCOCC2)cc1,n,n,n,1.58µM,10µM
c1ccc(CN2c3ccccc3-c3nc4ccccc4n3C2c2ccccn2)cc1 (configuration not stated),n,n,n,15.8µM,n
SMILES,Six1-Eya2 blk,p53 reactivator,CtBP-E1A inh,RORg inh,VP16 counter
CN1CCN(c2ncc3nc(-c4ccc(Cl)cc4)c(=O)n(CCC#N)c3n2)CC1,x,x,x,n,n
COC(CNC(=O)c1ccc2c(=O)n(Cc3ccc(Cl)cc3)c(=S)[nH]c2c1)OC,n,n,n,u,n
CSCC[C@H](N)C(=O)N[C@@H](CO)C(=O)N[C@@H](CCCN=C(N)N)C(=O)N1CCC[C@H]1C(=O)N[C@@H](C)C(=O)N[C@@H](CS)C(=O)N1CCC[C@H]1C(=O)N[C@@H](CC(N)=O)C(=O)N[C@@H](CC(=O)O)C(=O)N[C@@H](CCCCN)C(=O)N[C@@H](Cc1ccc(O)cc1)C(=O)N[C@@H](CCC(=O)O)C(=O)O,x,x,x,n,n
COCCN(C(=S)Nc1ccccc1C)C(C)c1ccco1 (configuration not stated),n,n,n,u,n
COc1cccc(CC2(CO)CCCN(Cc3ccc(OC)c(C)c3OC)C2)c1 (configuration not stated),n,n,n,n[1.91 µM],n
Cc1ccc(-c2n[nH]c(=S)n2C)cc1,n,n,n,u,u
Cc1cc(C)c2sc(NC(=O)C3CC3)nc2c1,n,n,n,6.3µM,n
NC(=O)Cc1ccc(Nc2nnc(-c3ccccc3)c3ccccc23)cc1,n,n,n,u,22µM
CCOC(=O)CN1C(=O)/C(=C/c2ccccc2Br)Oc2ccccc21,n,n,n,n,n
COCCN(C(=O)COC(=O)c1ccc(Cl)s1)c1c(N)n(Cc2ccccc2)c(=O)[nH]c1=O,n,n,n,x,x
CC1CC(C)CN(S(=O)(=O)N2CCC(C(=O)NCCc3ccccc3)CC2)C1 (configuration not stated),n,n,n,n,n

# Bioassay records deposited in PubChem by National Center for Advancing Translational Sciences (NCATS).
